# Values joined by “and” are separate entries in the source; they are usually repeats but may differ in a detail not shown here. Equal entries are not always repeated. The whole screen tested about 5,700 compounds, of which about 85 (1%) were called active. No stated cut-off is given here; in the data, active means p53-positive nuclei above about 36% (passing the limit was not always enough); inactive means the rest. The full list was thinned out, with actives kept by preference. Where a structure was tested more than once in an assay, its records may differ in their call.
# Key:
# [1] = nuclear p53 accumulation, HPV+ cells – imaging, p53-positive nuclei imaging, 24 h, 48 h (AID 1508601); conditions: 24/48 h
# [2] = biological target: Cellular tumor antigen p53 (Homo sapiens) (UniProt P04637); assay: as above; conditions: 24/48 h, stronger effect = higher value
# [3] = measured here: cell number at 24 h, Library stock concentration: 10 mM
# [4] = measured here: cell number at 48 h, Library stock concentration: 10 mM
# [5] = Library stock concentration: 10 mM
# [6] = measured here: p53 positive nuclei at 24 h, Library stock concentration: 10 mM
# [7] = measured here: cell number at 24 h, Library stock concentration: 80 uM
# [8] = measured here: cell number at 24 h, Library stock concentration: 400 uM
# [9] = measured here: cell number at 24 h, Library stock concentration: 2 mM
# [10] = measured here: cell number at 48 h, Library stock concentration: 80 uM
# [11] = measured here: cell number at 48 h, Library stock concentration: 400 uM
# [12] = measured here: cell number at 48 h, Library stock concentration: 2 mM
# [13] = Library stock concentration: 80 uM
# [14] = Library stock concentration: 400 uM
# [15] = Library stock concentration: 2 mM
# [16] = measured here: p53 positive nuclei at 24 h, Library stock concentration: 80 uM
# [17] = measured here: p53 positive nuclei at 24 h, Library stock concentration: 400 uM
# [18] = measured here: p53 positive nuclei at 24 h, Library stock concentration: 2 mM
# [19] = measured here: cell number at 24 h, concentration not given here
# [20] = measured here: cell number at 48 h, concentration not given here
# [21] = measured here: p53 positive nuclei at 24 h, concentration not given here
# Cellular tumor antigen p53 (Homo sapiens), sequence (P04637 whole entry, looked up): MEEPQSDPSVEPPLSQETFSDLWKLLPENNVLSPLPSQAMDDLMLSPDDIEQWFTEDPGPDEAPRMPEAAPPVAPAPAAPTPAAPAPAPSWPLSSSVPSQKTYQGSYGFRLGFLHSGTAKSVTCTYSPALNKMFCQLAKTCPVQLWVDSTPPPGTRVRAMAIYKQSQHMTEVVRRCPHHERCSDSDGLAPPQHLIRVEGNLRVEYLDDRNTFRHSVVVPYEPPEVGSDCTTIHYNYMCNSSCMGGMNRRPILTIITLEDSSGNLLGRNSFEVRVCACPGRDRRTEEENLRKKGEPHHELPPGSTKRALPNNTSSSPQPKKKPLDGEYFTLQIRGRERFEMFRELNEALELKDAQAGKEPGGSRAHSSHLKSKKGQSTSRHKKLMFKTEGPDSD
smiles,measurement,setting,value
CNC(=O)c1ccc(Nc2ncc(C(F)(F)F)c(NCc3nccnc3N(C)S(C)(=O)=O)n2)cc1,"nuclei count, normalised","[1]; measured here: cell number at 24 h, Library stock concentration: 46 uM",91.8%
same,"nuclei count, normalised","[1]; measured here: cell number at 24 h, Library stock concentration: 278 uM",82%
same,"nuclei count, normalised","[1]; measured here: cell number at 24 h, Library stock concentration: 1.67 mM",95.8%
same,"nuclei count, normalised",[1]; [3],47.5%
same,"nuclei count, normalised","[1]; measured here: cell number at 48 h, Library stock concentration: 46 uM",91.6%
same,"nuclei count, normalised","[1]; measured here: cell number at 48 h, Library stock concentration: 278 uM",86.7%
same,"nuclei count, normalised","[1]; measured here: cell number at 48 h, Library stock concentration: 1.67 mM",108%
same,"nuclei count, normalised",[1]; [4],33.5%
same,"p53-positive nuclei, normalised",[2]; Library stock concentration: 46 uM,-0.225% (inactive)
same,"p53-positive nuclei, normalised",[2]; Library stock concentration: 278 uM,-0.256% (inactive)
same,"p53-positive nuclei, normalised",[2]; Library stock concentration: 1.67 mM,0.138% (inactive)
same,"p53-positive nuclei, normalised",[2]; [5],14.9% (inactive)
same,"p53-positive nuclei, normalised","[2]; measured here: p53 positive nuclei at 24 h, Library stock concentration: 46 uM",-0.00777%
same,"p53-positive nuclei, normalised","[2]; measured here: p53 positive nuclei at 24 h, Library stock concentration: 278 uM",-0.0569%
same,"p53-positive nuclei, normalised","[2]; measured here: p53 positive nuclei at 24 h, Library stock concentration: 1.67 mM",0.153%
same,"p53-positive nuclei, normalised",[2]; [6],8.89%
CS(=O)(=O)c1cccc(CNc2nc(Nc3ccc4c(c3)CCC(=O)N4)ncc2C(F)(F)F)c1,"nuclei count, normalised",[1]; [7],112%
same,"nuclei count, normalised",[1]; [8],104%
same,"nuclei count, normalised",[1]; [9],111%
same,"nuclei count, normalised","[1]; measured here: cell number at 24 h, Library stock concentration: 3.33 mM",70.4%
same,"nuclei count, normalised",[1]; [3],48.4%
same,"nuclei count, normalised",[1]; [10],115%
same,"nuclei count, normalised",[1]; [11],109%
same,"nuclei count, normalised",[1]; [12],115%
same,"nuclei count, normalised","[1]; measured here: cell number at 48 h, Library stock concentration: 3.33 mM",76.2%
same,"nuclei count, normalised",[1]; [4],28.9%
same,"p53-positive nuclei, normalised",[2]; [13],0.032% (inactive)
same,"p53-positive nuclei, normalised",[2]; [14],-0.135% (inactive)
same,"p53-positive nuclei, normalised",[2]; [15],0.159% (inactive)
same,"p53-positive nuclei, normalised",[2]; Library stock concentration: 3.33 mM,-0.301% (inactive)
same,"p53-positive nuclei, normalised",[2]; [5],1.33% (inactive)
same,"p53-positive nuclei, normalised",[2]; [16],-0.0118%
same,"p53-positive nuclei, normalised",[2]; [17],-0.00681%
same,"p53-positive nuclei, normalised",[2]; [18],0.177%
same,"p53-positive nuclei, normalised","[2]; measured here: p53 positive nuclei at 24 h, Library stock concentration: 3.33 mM",-0.516%
same,"p53-positive nuclei, normalised",[2]; [6],0.847%
CN(c1ccccc1CNc1nc(Nc2ccc3c(c2)CC(=O)N3)ncc1C(F)(F)F)S(C)(=O)=O,"nuclei count, normalised",[1]; [7],112% and 102%
same,"nuclei count, normalised",[1]; [8],112% and 102%
same,"nuclei count, normalised",[1]; [9],83.1% and 86.6%
same,"nuclei count, normalised",[1]; [3],33.4% and 36.5%
same,"nuclei count, normalised",[1]; [10],116% and 109%
same,"nuclei count, normalised",[1]; [11],120% and 115%
same,"nuclei count, normalised",[1]; [12],81.2% and 88.6%
same,"nuclei count, normalised",[1]; [4],22.6% and 25.6%
same,"p53-positive nuclei, normalised",[2]; [13],-0.0383% (inactive) and 0.0654% (inactive)
same,"p53-positive nuclei, normalised",[2]; [14],0.0612% (inactive) and 0.141% (inactive)
same,"p53-positive nuclei, normalised",[2]; [15],1.2% (inactive) and 0.96% (inactive)
same,"p53-positive nuclei, normalised",[2]; [5],55.4% (inactive) and 54.9% (active)
same,"p53-positive nuclei, normalised",[2]; [16],-0.06% and 0.248%
same,"p53-positive nuclei, normalised",[2]; [17],0.0578% and 0.322%
same,"p53-positive nuclei, normalised",[2]; [18],0.201% and 0.404%
same,"p53-positive nuclei, normalised",[2]; [6],43.5% and 27.2%
CCCCC/C=C/C=C1/C=CC(=O)[C@@H]1C/C=C\CCCC(=O)O,"nuclei count, normalised",[1]; [19],106%
same,"nuclei count, normalised",[1]; [20],102%
same,"p53-positive nuclei, normalised",[2]; concentration not given here,0.0559% (inactive)
same,"p53-positive nuclei, normalised",[2]; [21],0.0826%
O=C(O)CCC/C=C\C[C@@H]1[C@@H](/C=C/[C@@H](O)COc2ccccc2)[C@H](O)C[C@@H]1O,"nuclei count, normalised",[1]; [19],96%
same,"nuclei count, normalised",[1]; [20],102%
same,"p53-positive nuclei, normalised",[2]; concentration not given here,-0.0602% (inactive)
same,"p53-positive nuclei, normalised",[2]; [21],-0.00687%
CC(=O)Nc1ccc(S(=O)(=O)Nc2ccc([N+](=O)[O-])cc2)cc1,"nuclei count, normalised",[1]; [19],87.2%
same,"nuclei count, normalised",[1]; [20],92.6%
same,"p53-positive nuclei, normalised",[2]; concentration not given here,-0.0672% (inactive)
same,"p53-positive nuclei, normalised",[2]; [21],0.0938%
COC(=O)C#Cc1ccc([N+](=O)[O-])cc1,"nuclei count, normalised","[1]; measured here: cell number at 24 h, Library stock concentration: 500 nM",110%
same,"nuclei count, normalised","[1]; measured here: cell number at 24 h, Library stock concentration: 1.5 uM",114%
same,"nuclei count, normalised","[1]; measured here: cell number at 24 h, Library stock concentration: 4.6 uM",106%
same,"nuclei count, normalised","[1]; measured here: cell number at 24 h, Library stock concentration: 13.7 uM",116%
same,"nuclei count, normalised","[1]; measured here: cell number at 24 h, Library stock concentration: 41 uM",110%
same,"nuclei count, normalised","[1]; measured here: cell number at 24 h, Library stock concentration: 123 uM",103%
same,"nuclei count, normalised","[1]; measured here: cell number at 24 h, Library stock concentration: 370 uM",118%
same,"nuclei count, normalised","[1]; measured here: cell number at 24 h, Library stock concentration: 1.111 mM",107%
same,"nuclei count, normalised","[1]; measured here: cell number at 24 h, Library stock concentration: 3.333 mM",74.6%
same,"nuclei count, normalised",[1]; [3],49.2%
same,"nuclei count, normalised","[1]; measured here: cell number at 48 h, Library stock concentration: 500 nM",111%
same,"nuclei count, normalised","[1]; measured here: cell number at 48 h, Library stock concentration: 1.5 uM",112%
same,"nuclei count, normalised","[1]; measured here: cell number at 48 h, Library stock concentration: 4.6 uM",112%
same,"nuclei count, normalised","[1]; measured here: cell number at 48 h, Library stock concentration: 13.7 uM",112%
same,"nuclei count, normalised","[1]; measured here: cell number at 48 h, Library stock concentration: 41 uM",114%
same,"nuclei count, normalised","[1]; measured here: cell number at 48 h, Library stock concentration: 123 uM",106%
same,"nuclei count, normalised","[1]; measured here: cell number at 48 h, Library stock concentration: 370 uM",117%
same,"nuclei count, normalised","[1]; measured here: cell number at 48 h, Library stock concentration: 1.111 mM",108%
same,"nuclei count, normalised","[1]; measured here: cell number at 48 h, Library stock concentration: 3.333 mM",69.9%
same,"nuclei count, normalised",[1]; [4],32.5%
same,"p53-positive nuclei, normalised",[2]; Library stock concentration: 500 nM,-0.248% (inactive)
same,"p53-positive nuclei, normalised",[2]; Library stock concentration: 1.5 uM,0.113% (inactive)
same,"p53-positive nuclei, normalised",[2]; Library stock concentration: 4.6 uM,-0.0386% (inactive)
same,"p53-positive nuclei, normalised",[2]; Library stock concentration: 13.7 uM,0.351% (inactive)
same,"p53-positive nuclei, normalised",[2]; Library stock concentration: 41 uM,-0.0492% (inactive)
same,"p53-positive nuclei, normalised",[2]; Library stock concentration: 123 uM,0.00469% (inactive)
same,"p53-positive nuclei, normalised",[2]; Library stock concentration: 370 uM,0.132% (inactive)
same,"p53-positive nuclei, normalised",[2]; Library stock concentration: 1.111 mM,-0.122% (inactive)
same,"p53-positive nuclei, normalised",[2]; Library stock concentration: 3.333 mM,0.307% (inactive)
same,"p53-positive nuclei, normalised",[2]; [5],69.2% (active)
same,"p53-positive nuclei, normalised","[2]; measured here: p53 positive nuclei at 24 h, Library stock concentration: 500 nM",-0.0875%
same,"p53-positive nuclei, normalised","[2]; measured here: p53 positive nuclei at 24 h, Library stock concentration: 1.5 uM",-0.0262%
same,"p53-positive nuclei, normalised","[2]; measured here: p53 positive nuclei at 24 h, Library stock concentration: 4.6 uM",-0.0872%
same,"p53-positive nuclei, normalised","[2]; measured here: p53 positive nuclei at 24 h, Library stock concentration: 13.7 uM",0.099%
same,"p53-positive nuclei, normalised","[2]; measured here: p53 positive nuclei at 24 h, Library stock concentration: 41 uM",0.0546%
same,"p53-positive nuclei, normalised","[2]; measured here: p53 positive nuclei at 24 h, Library stock concentration: 123 uM",-0.148%
same,"p53-positive nuclei, normalised","[2]; measured here: p53 positive nuclei at 24 h, Library stock concentration: 370 uM",-0.0792%
same,"p53-positive nuclei, normalised","[2]; measured here: p53 positive nuclei at 24 h, Library stock concentration: 1.111 mM",-0.148%
same,"p53-positive nuclei, normalised","[2]; measured here: p53 positive nuclei at 24 h, Library stock concentration: 3.333 mM",0.591%
same,"p53-positive nuclei, normalised",[2]; [6],73.8%
O=C(N[C@@H](CO)[C@H](O)c1ccc([N+](=O)[O-])cc1)C(Cl)Cl,"nuclei count, normalised",[1]; [19],109%
same,"nuclei count, normalised",[1]; [20],107%
same,"p53-positive nuclei, normalised",[2]; concentration not given here,-0.175% (inactive)
same,"p53-positive nuclei, normalised",[2]; [21],-0.247%
